{"source": "PubChem BioAssay", "note": "Calls of active or inactive are those of the source. How the calls were made is not given here."}
{"target": "Pantothenate synthetase (Mycobacterium tuberculosis (strain ATCC 25618 / H37Rv)) (UniProt P9WIL5)", "sequence (P9WIL5 whole entry, looked up)": "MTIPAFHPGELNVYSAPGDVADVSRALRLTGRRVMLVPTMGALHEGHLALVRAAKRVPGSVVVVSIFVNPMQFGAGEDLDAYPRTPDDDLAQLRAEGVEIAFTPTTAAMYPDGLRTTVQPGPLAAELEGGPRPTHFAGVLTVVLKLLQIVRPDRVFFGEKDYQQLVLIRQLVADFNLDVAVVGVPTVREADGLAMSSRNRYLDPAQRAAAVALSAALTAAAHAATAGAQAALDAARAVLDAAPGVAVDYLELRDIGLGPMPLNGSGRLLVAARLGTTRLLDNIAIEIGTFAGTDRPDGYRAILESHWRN", "assay": "Coupled enzyme confirmation of inhibitors against recombinant Mtb PanC (AID 375);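 further: 0% = full reaction with vehicle and 100% = no enzyme background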", "details": "coupled enzyme assay; at 10 µM, active compounds read high"}
{"smiles": "CSc1ccccc1NC(=O)c1noc2c1CCC2", "inhibition": "0% (inactive)"}
{"smiles": "CCc1nnc(NC(=O)CSc2nnc3scc(-c4ccc(C)cc4)n23)s1", "inhibition": "0% (inactive)"}
{"smiles": "O=C(NC1(C(F)(F)F)C(=O)Nc2c1c(=O)[nH]c(=O)n2Cc1ccco1)C1CCCCC1", "note": "(centres undefined)", "inhibition": "0% (inactive)"}
{"smiles": "CN(c1ccccc1C(=O)N1CCN(c2cccc(Cl)c2)CC1)S(C)(=O)=O", "inhibition": "0% (inactive)"}
{"smiles": "COc1ccc(S(=O)(=O)N2CCN(CC(=O)Nc3ccc(F)c(F)c3)CC2)cc1", "inhibition": "7% (inactive)"}
{"smiles": "COc1cccc(-n2nnnc2SCC(=O)NCc2ccco2)c1", "inhibition": "0% (inactive)"}
{"smiles": "CC(=O)Nc1ccc(NC(=O)Cn2cc3c(n2)CCC(C)C3)cc1", "note": "(centres undefined)", "inhibition": "3% (inactive)"}
{"smiles": "O=C(CN(Cc1ccco1)C(=O)CNS(=O)(=O)c1ccc(Cl)cc1)NCc1ccc(F)cc1", "inhibition": "3% (inactive)"}
{"smiles": "Cc1nnc(NS(=O)(=O)c2ccc(N)cc2)s1", "inhibition": "0% (inactive)"}
{"smiles": "CCN(CC)CCN1C(=O)c2oc3ccc(F)cc3c(=O)c2C1c1ccncc1", "note": "(centres undefined)", "inhibition": "0% (inactive)"}
{"smiles": "O=C(CN1C(=O)CCS(=O)(=O)c2ccccc21)Nc1cccc(F)c1", "inhibition": "5% (inactive)"}
{"smiles": "CCOC(=O)c1sc2nc(N3CCCC3)c3c(c2c1N)CC(C)(C)OC3", "inhibition": "0% (inactive)"}
{"smiles": "Cc1cccc(CCNC(=O)CCc2nc(-c3ccccc3F)no2)c1", "inhibition": "0% (inactive)"}
{"smiles": "Cc1noc(C)c1COC(=O)c1ccccc1Oc1ccccc1", "inhibition": "0% (inactive)"}
{"smiles": "CN1CCc2c(sc3c2C(=O)NC(c2cccc(OC(=O)c4cccs4)c2)N3)C1", "note": "(centres undefined)", "inhibition": "0% (inactive)"}
{"smiles": "CN(C)CCCN1c2ccccc2Sc2ccc(Cl)cc21", "inhibition": "0% (inactive)"}
{"smiles": "COc1ccccc1N1CCN(C(=O)N2CCOCC2)CC1", "inhibition": "0% (inactive)"}
{"smiles": "CCc1cc2c(=O)c(-c3cscn3)coc2cc1O", "inhibition": "0% (inactive)"}
{"smiles": "C=CCSc1nc2c(c(=O)[nH]c(=O)n2C)n1CC", "inhibition": "2% (inactive)"}
{"smiles": "CCOC(=O)C1=C(c2ccccc2)N2CCN=C2S1", "inhibition": "3% (inactive)"}
{"smiles": "COc1ccc(C(=O)Nn2c(SCC(=O)NCC3CCCO3)nc3ccccc3c2=O)cc1", "note": "(centres undefined)", "inhibition": "2% (inactive)"}
{"smiles": "CCn1c(CCC(=O)Nc2nc3c(s2)CCCC3)nc2cc(S(=O)(=O)N(C)C)ccc21", "inhibition": "3% (inactive)"}
{"smiles": "COCCCNC(=O)CCc1nc2cccnc2n1Cc1ccc(OC)cc1", "inhibition": "0% (inactive)"}
{"smiles": "CN(C)S(=O)(=O)c1ccc(S(=O)(=O)Nc2ccc3c(c2)oc2ccccc23)cc1", "inhibition": "0% (inactive)"}
{"smiles": "Cc1ccc(F)cc1NC(=O)c1cccc2nccnc12", "inhibition": "1% (inactive)"}
{"smiles": "CC(=O)SCCC(=O)Nc1ccccc1", "inhibition": "0% (inactive)"}
{"smiles": "O=C1NC(c2ccco2)Nc2ccccc21", "note": "(centres undefined)", "inhibition": "0% (inactive)"}
{"smiles": "CCC(=O)n1nc(-c2ccco2)nc1N", "inhibition": "0% (inactive)"}
{"smiles": "Cc1cc(C)nc(SCc2csc(N)n2)n1", "inhibition": "1% (inactive)"}
{"smiles": "CCCSc1nnc(N2C(=O)CC(c3ccsc3)C3=C2CCCC3=O)s1", "note": "(centres undefined)", "inhibition": "0% (inactive)"}
{"smiles": "COc1ccc(-n2cc(-c3ccccc3)c3c(N4CCN(CCO)CC4)ncnc32)cc1", "inhibition": "0% (inactive)"}
{"smiles": "COc1ccccc1N1CCN(C(CNS(=O)(=O)c2cc(F)ccc2F)c2cccnc2)CC1", "note": "(centres undefined)", "inhibition": "0% (inactive)"}
{"smiles": "COc1ccccc1NC(=O)N1CCCC1C(=O)NC1CCCCC1", "note": "(centres undefined)", "inhibition": "0% (inactive)"}
{"smiles": "COc1ccc(Cn2nnnc2C(c2cccnc2)N2CCN(c3ccc(O)cc3)CC2)cc1", "note": "(centres undefined)", "inhibition": "0% (inactive)"}
{"smiles": "CCOCCCNC(=O)CS(=O)(=O)Cc1nc(-c2cccc(OC)c2)oc1C", "inhibition": "0% (inactive)"}
{"smiles": "Cc1cc(C(=O)N2CCCc3ccccc32)no1", "inhibition": "3% (inactive)"}
{"smiles": "O=S(=O)(c1ccc2ccccc2c1)N(CC(O)CN1CCOCC1)c1ccccc1", "note": "(centres undefined)", "inhibition": "0% (inactive)"}
{"smiles": "CCN(CC)S(=O)(=O)c1ccc(NC2CCCc3ccccc32)nc1", "note": "(centres undefined)", "inhibition": "0% (inactive)"}
{"smiles": "O=C(Nc1ccccn1)NC(C(F)(F)F)C(F)(F)F", "inhibition": "0% (inactive)"}
